High-throughput results as filed in PubChem BioAssay.
Rows were chosen to be rich in hits. Some 3.2% of all compounds tested hit in one or more screens of this group.
12-hLO inh – blocks human 12-lipoxygenase activity; P18054; purified 12-hLO, xylenol orange hydroperoxide absorbance; Potency, µM (titrated, usually from 57.1 µM), most hits filed as inhibitors; hit rate 0.12% among 150,000; AID 1452; also: nearly all actives have a fitted effect of over 55% in size
Target sequence (P18054 whole entry, looked up): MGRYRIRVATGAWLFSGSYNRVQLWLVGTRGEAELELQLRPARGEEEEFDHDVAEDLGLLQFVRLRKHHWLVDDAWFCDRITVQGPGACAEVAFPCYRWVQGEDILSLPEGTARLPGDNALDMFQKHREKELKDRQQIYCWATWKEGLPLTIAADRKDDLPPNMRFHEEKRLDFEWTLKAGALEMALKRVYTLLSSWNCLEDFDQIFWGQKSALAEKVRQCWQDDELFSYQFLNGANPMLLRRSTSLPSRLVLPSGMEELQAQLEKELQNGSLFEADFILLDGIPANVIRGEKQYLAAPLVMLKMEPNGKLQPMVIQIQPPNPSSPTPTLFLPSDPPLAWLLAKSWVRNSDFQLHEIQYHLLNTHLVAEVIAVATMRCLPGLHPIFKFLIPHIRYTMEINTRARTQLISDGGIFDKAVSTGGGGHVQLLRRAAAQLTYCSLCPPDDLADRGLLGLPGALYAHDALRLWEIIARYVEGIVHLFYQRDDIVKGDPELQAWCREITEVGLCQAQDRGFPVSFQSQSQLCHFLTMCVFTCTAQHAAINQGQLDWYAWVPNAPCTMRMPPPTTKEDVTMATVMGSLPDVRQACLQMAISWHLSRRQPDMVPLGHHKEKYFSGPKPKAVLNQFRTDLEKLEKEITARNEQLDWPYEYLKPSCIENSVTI
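Purified human 12hLO (150 nM), preincubated 15 min with compound, then 40 uM arachidonic acid for 30 min, room temperature, Hepes pH 7.0 with 0.01% Triton X-100. Hydroperoxide detected by ferrous iron/xylenol orange; 573/405 nm absorbance ratio gives reaction progress.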
PNC assembly inh – inhibitors of perinucleolar compartment assembly. hit rate 3.1% among 140,000. activity change (PNC), negative = inhibition, % at 10 µM. AID 2417. PC3M PTB-GFP, PNC prevalence imaging, 16 h; active compounds read low;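 active = readout at or below -70, meaning at least 70% loss of cells showing the perinucleolar compartment, a nuclear body marking cancer cells; inconclusive = readout between -30 and a set limit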
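Read-out is percentage of cells bearing a perinucleolar compartment, from automated 20x imaging of fixed, Hoechst-stained PC3M PTB-GFP cells. Cells were seeded 4 h, then exposed 16 h to compound (23 nl of library stock) in duplicate plates.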
ALOX15B inhib – inhibitors of human 15-lipoxygenase 2 (ALOX15B); AID 881; O15296; Potency, µM (series often up to 57.1 µM), most hits filed as inhibitors; purified 15hLO-2, xylenol orange hydroperoxide absorbance; hit rate 0.56% among 110,000; also: nearly all actives have a fitted effect of over 60% in size
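Screening format was qHTS against 50 nM purified 15hLO-2 in Hepes pH 7.5 with detergent. Activity follows hydroperoxide formation from 45 uM arachidonic acid, measured as 573:405 nm absorbance ratio of the ferric-xylenol orange complex.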
Numbers stand for hits; . = inactive; ? = inconclusive; / = not tested or not shown; [ ] = dose if it differs, or a comment. Unless noted, calls follow the shape of the dose curve; as a rule, active = well fitted curve in the direction sought with a large enough effect; inconclusive = small, poorly fitted or top-dose-only effect, or another doubt; inactive = no such curve, though single readings can be large; an effect the other way counts as inactive or inconclusive.

SMILES	12-hLO inh	PNC assembly inh	ALOX15B inhib
O=C(NC(CSCc1ccccc1)C(=O)N/N=C/c1ccc(O)cc1O)c1ccc([N+](=O)[O-])cc1 (stereo unspecified)	?	.	.
COC(=O)c1cn(C)c2ccc(S(=O)(=O)N3CCCC3)cc2c1=O	.	-109	.
CCOc1cccc(-c2nnc3sc(-c4cccs4)nn23)c1	.	-127	.
Cn1cc(Cl)c(C(=O)NC2CCCCCC2)n1	.	.	.
CCc1nnc(NC(=O)C2CCCCC2)s1	.	.	.
Cc1cn(C2OC(COC(=O)c3ccccc3)C(O)C2O)c(=O)[nH]c1=O (stereo unspecified)	.	-89	.
CSc1c(CC(=O)Nc2ccccc2C(F)(F)F)n(Cc2ccccc2)c2ccccc12	.	-106.5	/
CCOc1ccc(C(=O)Nc2ccc(NC(=O)c3ccco3)c(Cl)c2)cc1Cl	.	.	.
Cc1ccc(S(=O)(=O)CCC(=O)OCc2ccc(Cl)c(Cl)c2)cc1	.	-112.5	/
CN=c1nc(-c2ccccc2)n(-c2ccccc2)s1	?	/	1µM
O=C(N/N=C/c1cccc([N+](=O)[O-])c1)c1cccs1	.	.	/
CC(C)Sc1nc(N2CCCC2)c2c(c1C#N)CC(C)(C)OC2	.	.	.
O=C(Cn1[nH]c(=O)c2ccccc2c1=O)NC1CCN(Cc2ccccc2)CC1	.	.	.
CCCOc1c(OC)cccc1C1CC(=O)Nc2cc3c(cc21)OCCO3 (stereo unspecified)	.	.	/
O=c1c2c(nc3nc(Cc4ccccc4)[nH]n13)CCC2	.	-89.8	.
Cc1ccc(N2C(=O)[C@@H]3C(C(=O)C(c4ccccc4)c4ccccc4)=NN[C@@H]3C2=O)cc1	.	?	/
Cn1nc(CC(=O)NC2CCCCCCCCCCC2)c2ccccc2c1=O	.	.	?
COc1ccc(CNC(=O)C2CCN(S(=O)(=O)c3cc(OC)ccc3OC)CC2)cc1	.	.	.
CCc1ccccc1N1CSC2=C(C#N)C(c3cc(OC)c(OC)cc3OC)CC(=O)N2C1 (stereo unspecified)	?	.	10µM
O=C(Cn1[nH]c(=O)c2ccccc2c1=O)NC1CCCCCC1	.	-86	.
COc1ccc(/C=N/Nc2ccc([N+](=O)[O-])cc2)cc1Cn1cc([N+](=O)[O-])cn1	.	.	.
CCOc1cc(/C=N/NC(=O)CSc2nncn2C)ccc1OCc1cccc(C)c1	.	?	/
CCOc1cc(N2CCOCC2)c(OCC)cc1NC(=O)Cc1ccc(OC)c(OC)c1	.	-124	.
Cc1cn2c(nc1=O)OC1C(O)C(COC(=O)c3ccccc3)OC12 (stereo unspecified)	.	.	.
COC(=O)C[C@H]1c2ccccc2C2=C(C[C@@H](C)[C@H]3C(=O)N(c4ccccc4)C(=O)[C@@H]23)N1C(=O)OC	.[11.4 µM]	/	/
SMILES	12-hLO inh	PNC assembly inh	ALOX15B inhib
Cc1[nH]c(=O)[nH]c(=O)c1/C=N/NC(=O)[C@H](CC(C)C)NC(=O)OC(C)(C)C	.	.	.
CCSC1=N/C(=C\c2cccc(F)c2)C(=O)S1	.	?	/
c1ccc(COCCCc2cnc[nH]2)cc1	.[0.00818 µM]	/	.[0.0915 µM]
CCOC(=O)c1cc(NC(=O)Nc2ccccc2OC)c(C)nc1C	.	-81	.
O=C(c1ccco1)N1CCCN(C(=O)c2ccco2)CC1	.	.	.
Clc1nc(Cl)nc(N(c2ccccc2)c2ccccc2)n1	.	.	/
CSc1c(CC(=O)Nc2ccccc2Cl)n(Cc2ccccc2)c2ccccc12	.	.	.
O=S(=O)(N/N=C/c1cccc(OC2CSC2)c1)c1ccccc1	.	-112.2	/
COC(=O)c1ccc2nc(NC(=O)CN3C(=O)CCC3=O)sc2c1	.	?	.
O=c1c(-c2ccc3c(c2)OCCO3)coc2cc(O)cc(O)c12	?	.	.
CC(=O)Nc1nonc1-c1nc2ccccc2n1CCC#N	.	.	.
O=C(NCc1nnc2c3ccccc3c(-c3ccccc3)nn12)c1ccccc1Cl	.	.	/
CC1C/C(=C\c2cccnc2)C(=O)/C(=C/c2cccnc2)C1 (stereo unspecified)	.	-116.4	/
CCn1c(SCC(=O)Nc2nnc(C)s2)nnc1-c1ccncc1	.	.	.
c1ccc(-c2ccccc2OCCCCN2CCCCC2)cc1	.	.	/
Cc1noc(C)c1C(=O)N1CCC2(CCN(Cc3ccncc3)CC2)CC1	.	/	.
COc1cccc(C2CC(C(F)(F)F)n3ncc(C(=O)NCC4CCCO4)c3N2)c1 (stereo unspecified)	.	.	.
Cc1ccc(S(=O)(=O)N/N=C/c2cccc(OC3CSC3)c2)cc1	.	.	/
CSc1nc2sc(-c3ccccc3)cc2c(=O)n1N	.	.	.
CCOc1ccc(C(=O)Nc2ccc(-c3nc4ccccc4[nH]3)cc2)cc1[N+](=O)[O-]	.	-116.4	/
O=C(Nc1ccc2c(c1)OCCO2)C1CCN(C(=O)c2ccccc2)CC1	.	-105	.
COc1ccccc1C(=O)NC(=Nc1nc2ccccc2o1)NC(=O)c1ccccc1OC	.	-82.5	.
Cc1nc2sc3c(c2c(=O)o1)CCCC3	.	.	.
Cc1ccc(C(C)(C)C)cc1	.	/	.
CCN(CC)c1ccc(NC(=O)c2ccco2)cc1	.	.	.
SMILES	12-hLO inh	PNC assembly inh	ALOX15B inhib
Cc1c(NC(=O)COC(=O)c2ccc[nH]c2=O)c(=O)n(-c2ccccc2)n1C	.	.	/
COc1ccc(-c2nnc(SCC(=O)N3c4ccccc4Sc4ccccc43)o2)cc1	.	-100	/
Cc1[nH]c(=O)[nH]c(=O)c1/C=N/NC(=O)[C@H](C)NC(=O)OC(C)(C)C	.	-106.0	.
O=c1[nH]cc(CS(=O)(=O)Cc2c[nH]c(=O)[nH]c2=O)c(=O)[nH]1	.[11.4 µM]	/	.[11.4 µM]
COc1ccc(/C=N/N2CCOCC2)cc1O	.	-81	/
COc1ccc(C)cc1N1C(=N)/C(=C2/Nc3ccccc3S2)C(c2ccccc2)C1=O (stereo unspecified)	.	.	/
Cc1nc(C)c(C(=O)C2=C(O)C(=O)N(CCN(C)C)C2c2ccccc2)s1 (stereo unspecified)	.	?	.
COC(=O)N1CCC2(CC1)CN(C(=O)Nc1cccc(C#N)c1)C2	.	/	.
O=C(CC(=O)NC1CCCCC1)N/N=C/c1ccccc1Cl	.	.	/
CC(C)(C)C(=O)NCC12C=CC(O1)C1C(=O)N(c3ccccc3)C(=O)C12 (stereo unspecified)	.	.	/
CC1CN(c2oc(COc3ccc(Cl)cc3Cl)nc2C#N)CC(C)O1 (stereo unspecified)	.	-100	/
C=C1c2ccccc2O[C@H](C(=O)OCC)C1OC (mixture of isomers)	.[0.00818 µM]	/	.[0.0915 µM]
CC(=O)Nc1nonc1-c1nc2ccccc2n1CC1CC1	.	-94.0	.
COC(=O)c1ccc2nc(Nc3nc4c(F)cc(F)cc4s3)sc2c1	.	-100	/
COc1cc2c(cc1OC)C(c1cccnc1)CC(=O)N2 (stereo unspecified)	.	-82	/
COc1ccc(NC(=O)CCN2C(=O)C3C4CCC(C4)C3C2=O)cc1 (stereo unspecified)	.	.	/
N#C/C(=C/c1ccc(N2CCOCC2)o1)c1nc2ccccc2[nH]1	.	?	/
Cc1ccc(C)c(Nc2ncnc(N)c2[N+](=O)[O-])c1	.	-123.8	/
CCOC(=O)c1ccccc1N/C=C1\CCCC1=O	.	?	.
CCCc1ccc(C(=O)CCC(=O)O)cc1	.	-96	.
